Test results taken from PubChem BioAssay (NCATS).
Results filed as inconclusive are left out. Unmarked numbers belong to inactive results. Activity calls are given as the source filed them. Calls come from the whole dose curve; as a rule, active = well fitted curve in the direction sought with a large enough effect; inconclusive = small, poorly fitted or top-dose-only effect, or another doubt; inactive = no such curve, though single readings can be large; an effect the other way counts as inactive or inconclusive.

Tests used:
[1] = Quantitative High-Throughput drug screen in 47 multiple myeloma cell lines against the NCATS MIPE library collection: MM1S_ATCC cell viability assay (AID 1918980); note: nearly all actives have a fitted effect of over 45% in size
Summary of the method: (§1)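 Viability after 48 h drug exposure was measured as ATP-dependent luminescence. Cells, 500 per well, sat at 37 °C under 5% CO2; DMSO wells set 100%, media-only wells 0%.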

[2] = Quantitative High-Throughput drug screen in 47 multiple myeloma cell lines against the NCATS MIPE library collection: MM1R_ATCC cell viability assay (AID 1918981); note: nearly all actives have a fitted effect of over 35% in size
Summary of the method: as §1

[3] = Quantitative High-Throughput drug screen in 47 multiple myeloma cell lines against the NCATS MIPE library collection: KMS28PE_JCRB cell viability assay (AID 1918983); note: nearly all actives have a fitted effect of over 35% in size
Summary of the method: as §1

[4] = Quantitative High-Throughput drug screen in 47 multiple myeloma cell lines against the NCATS MIPE library collection: KMS34_JCRB cell viability assay (AID 1918985); note: nearly all actives have a fitted effect of over 40% in size
Summary of the method: as §1

[5] = Quantitative High-Throughput drug screen in 47 multiple myeloma cell lines against the NCATS MIPE library collection: OCIMY7_PLB cell viability assay (AID 1918987); note: nearly all actives have a fitted effect of over 65% in size
Summary of the method: as §1

[6] = Quantitative High-Throughput drug screen in 47 multiple myeloma cell lines against the NCATS MIPE library collection: OCIMY5_PLB cell viability assay (AID 1918988); note: nearly all actives have a fitted effect of over 65% in size
Summary of the method: as §1

[7] = Quantitative High-Throughput drug screen in 47 multiple myeloma cell lines against the NCATS MIPE library collection: OPM1_PLB cell viability assay (AID 1918989); note: nearly all actives have a fitted effect of over 40% in size
Summary of the method: as §1

[8] = Quantitative High-Throughput drug screen in 47 multiple myeloma cell lines against the NCATS MIPE library collection: SKMM1_PLB cell viability assay (AID 1919863); details: SKMM1 myeloma viability, CellTiter-Glo ATP, 48 h; viability: stronger effect = lower value; note: nearly all actives have a fitted effect of over 35% in size
Summary of the method: as §1

[9] = Quantitative High-Throughput drug screen in 47 multiple myeloma cell lines against the NCATS MIPE library collection: U266_ATCC cell viability assay (AID 1919864); note: nearly all actives have a fitted effect of over 35% in size
Summary of the method: as §1

[10] = Quantitative High-Throughput drug screen in 47 multiple myeloma cell lines against the NCATS MIPE library collection: XG6_PLB cell viability assay (AID 1919865); note: nearly all actives have a fitted effect of over 40% in size
Summary of the method: as §1

[11] = Quantitative High-Throughput drug screen in 47 multiple myeloma cell lines against the NCATS MIPE library collection: XG1_PLB cell viability assay (AID 1919866); note: nearly all actives have a fitted effect of over 35% in size
Summary of the method: as §1

[12] = Quantitative High-Throughput drug screen in 47 multiple myeloma cell lines against the NCATS MIPE library collection: VP6_DJ cell viability assay (AID 1919867); note: nearly all actives have a fitted effect of over 40% in size
Summary of the method: as §1

[13] = Quantitative High-Throughput drug screen in 47 multiple myeloma cell lines against the NCATS MIPE library collection: NCIH929_DSMZ cell viability assay (AID 1918978); note: nearly all actives have a fitted effect of over 35% in size
Summary of the method: as §1

[14] = Quantitative High-Throughput drug screen in 47 multiple myeloma cell lines against the NCATS MIPE library collection: LP1_DSMZ cell viability assay (AID 1918982); note: nearly all actives have a fitted effect of over 35% in size
Summary of the method: as §1

[15] = Quantitative High-Throughput drug screen in 47 multiple myeloma cell lines against the NCATS MIPE library collection: PE2_PLB cell viability assay (AID 1919869); note: nearly all actives have a fitted effect of over 35% in size
Summary of the method: as §1

[16] = Quantitative High-Throughput drug screen in 47 multiple myeloma cell lines against the NCATS MIPE library collection: L363_DSMZ cell viability assay (AID 1918984); note: nearly all actives have a fitted effect of over 40% in size
Summary of the method: as §1

[17] = Quantitative High-Throughput drug screen in 47 multiple myeloma cell lines against the NCATS MIPE library collection: OCIMY1_PLB cell viability assay (AID 1918979); note: nearly all actives have a fitted effect of over 35% in size
Summary of the method: as §1

[18] = Quantitative High-Throughput drug screen in 47 multiple myeloma cell lines against the NCATS MIPE library collection: UTMC2_PLB cell viability assay (AID 1919868); details: CellTiter-Glo ATP luminescence, 48 h; viability (% of DMSO control): at 45.8 µM (top of the series); note: nearly all actives have a fitted effect of over 55% in size
Summary of the method: as §1
Potency is the fitted concentration of half-maximal effect.

| SMILES | Potency [1] | Potency [2] | Potency [3] | Potency [4] | Potency [5] | Potency [6] | Potency [7] | Potency [8] | Potency [9] | Potency [10] | Potency [11] | Potency [12] | Potency [13] | Potency [14] | viability [8] [%] | Potency [15] | Potency [16] | Potency [17] | Potency [18] |
| --- | --- | --- | --- | --- | --- | --- | --- | --- | --- | --- | --- | --- | --- | --- | --- | --- | --- | --- | --- |
| CC(=O)O[C@@]12CO[C@H]1C[C@H](O)[C@@]1(C)C(=O)[C@H](O)C3=C(C)[C@@H](O)C[C@@](O)([C@@H](OC(=O)c4ccccc4)[C@@H]21)C3(C)C | 10.5 µM (active) | 7.43 µM (active) | 2.64 µM (active) | 3.72 µM (active) | 2.09 µM (active) | 1.48 µM (active) | 1.32 µM (active) | 4.18 µM (active) | inactive | 0.418 µM (active) | 0.526 µM (active) | 0.935 µM (active) | – | – | – | – | – | – | – |
| Cc1nc(-c2ccc(-c3ccc(C(=O)N4CCc5cc6c(cc54)C4(CCN(C)CC4)CO6)cc3)c(C)c2)no1 | inactive | inactive | – | – | – | – | inactive | – | – | – | inactive | – | inactive | inactive | 124 | inactive | – | – | – |
| CC(C)(C)c1cc(C=C(C#N)C#N)cc(Br)c1O | – | 23.5 µM (active) | 23.5 µM (active) | – | 4.69 µM (active) | – | 9.35 µM (active) | – | 26.4 µM (active) | 14.8 µM (active) | – | 11.8 µM (active) | 16.6 µM (active) | 23.5 µM (active) | – | 5.26 µM (active) | – | – | – |
| COc1ccc(C(=O)c2c(C)n(CCN3CCOCC3)c3cc(I)ccc23)cc1 | inactive | – | – | 20.9 µM (active) | 5.9 µM (active) | 9.35 µM (active) | 18.7 µM (active) | 16.6 µM (active) | – | 10.5 µM (active) | 7.43 µM (active) | 6.62 µM (active) | – | – | – | 13.2 µM (active) | 8.33 µM (active) | – | – |
| CC[C@@H](C(N)=O)N1CCCC1=O | – | – | – | – | – | – | 26.4 µM (active) | – | inactive | – | 23.5 µM (active) | – | – | inactive | – | – | – | inactive | – |
| Cc1ccccc1-n1c(Cn2ncc3c(N)ncnc32)nc2cccc(C)c2c1=O | 0.118 µM (active) | 16.6 µM (active) | 9.35 µM (active) | – | 3.32 µM (active) | 4.18 µM (active) | 0.148 µM (active) | 5.26 µM (active) | inactive | 0.0418 µM (active) | 0.296 µM (active) | 0.166 µM (active) | 0.332 µM (active) | – | – | – | 0.0743 µM (active) | – | – |
| c1cc2c(cc1[C@H]1OC[C@H]3[C@H]1CO[C@H]3c1ccc3c(c1)OCO3)OCO2 | – | inactive | inactive | – | – | – | inactive | – | – | 26.4 µM (active) | – | inactive | inactive | – | 134 | – | – | – | – |
| Cc1c(N)nc([C@H](CC(N)=O)NC[C@@H](N)C(N)=O)nc1C(=O)N[C@H](C(=O)N[C@@H](C)[C@H](O)[C@@H](C)C(=O)N[C@@H](C(=O)NCCc1nc(-c2nc(C(=O)NCCC[S+](C)C)cs2)cs1)[C@@H](C)O)C(O[C@H]1O[C@H](CO)[C@H](O)[C@@H](O)[C@@H]1O[C@H]1O[C@H](CO)[C@@H](O)[C@H](OC(N)=O)[C@H]1O)c1cnc[nH]1 (stereo not given in full) | 20.9 µM (active) | – | inactive | 0.264 µM (active) | – | – | – | – | – | 0.59 µM (active) | – | 16.6 µM (active) | – | inactive | 89.3 | – | – | 13.2 µM (active) | – |
| CC1=NN=C(c2ccc(N)cc2)c2cc3c(cc2C1)OCO3 | – | inactive | – | – | – | 18.7 µM (active) | inactive | – | – | inactive | inactive | – | inactive | inactive | 125 | inactive | – | – | – |
| CN1[C@H]2CC(O)C[C@H]1[C@H]1O[C@H]12 (stereo not given in full) | 18.7 µM (active) | 16.6 µM (active) | 20.9 µM (active) | 18.7 µM (active) | 3.32 µM (active) | 18.7 µM (active) | 18.7 µM (active) | 23.5 µM (active) | 23.5 µM (active) | 7.43 µM (active) | – | 9.35 µM (active) | 2.64 µM (active) | 18.7 µM (active) | – | 20.9 µM (active) | inactive | – | – |
| CC(=CCCC1=CCC(C2=CC(=O)OC2O)OC1O)CCC1=C(C)CCCC1(C)C (stereo not given) | 20.9 µM (active) | inactive | – | – | – | – | 11.8 µM (active) | – | 18.7 µM (active) | 16.6 µM (active) | – | 4.18 µM (active) | – | inactive | 104 | inactive | 2.35 µM (active) | inactive | – |
| O=[N+]([O-])c1ncc[nH]1 | inactive | inactive | 0.105 µM (active) | – | – | 29.6 µM (active) | – | – | inactive | – | inactive | – | inactive | inactive | – | inactive | – | – | – |
| COC[C@H]1OC(=O)c2coc3c2[C@@]1(C)C1=C(C3=O)[C@@H]2CC[C@H](O)[C@@]2(C)C[C@@H]1OC(C)=O | 2.35 µM (active) | 0.332 µM (active) | 1.32 µM (active) | 2.09 µM (active) | 0.418 µM (active) | 10.5 µM (active) | 0.332 µM (active) | 7.43 µM (active) | 16.6 µM (active) | 4.18 µM (active) | – | 1.87 µM (active) | 0.209 µM (active) | – | – | 0.743 µM (active) | 2.35 µM (active) | – | 0.296 µM (active) |
| C[C@](O)(COc1ccc(C#N)cc1)C(=O)Nc1ccc(C#N)c(C(F)(F)F)c1 | – | – | – | inactive | 26.4 µM (active) | – | – | – | inactive | – | – | – | – | inactive | – | 18.7 µM (active) | – | inactive | – |
| O=S(=O)(CC1CS1)c1ccc(Oc2ccccc2)cc1 (stereo not given) | 14.8 µM (active) | 16.6 µM (active) | – | – | 5.26 µM (active) | 20.9 µM (active) | 18.7 µM (active) | 20.9 µM (active) | 14.8 µM (active) | 13.2 µM (active) | 14.8 µM (active) | – | 16.6 µM (active) | – | – | 16.6 µM (active) | – | – | – |
